# Compound activity: PubChem, several laboratories
# A selection: hits, their analogues and other compounds. The true share with any hit is near 1%.
# WNV protease inh: blocks West Nile virus NS2B-NS3 protease activity | P06935 | WNV NS2B-NS3 protease, fluorogenic substrate Ex360/Em465; hits give low values | z-score (test concentration not listed) | AID 577 | 65,000 tested, 0.18% active; in the data active = z-score below about -3
# Target sequence (P06935 1371-1501 limits assumed): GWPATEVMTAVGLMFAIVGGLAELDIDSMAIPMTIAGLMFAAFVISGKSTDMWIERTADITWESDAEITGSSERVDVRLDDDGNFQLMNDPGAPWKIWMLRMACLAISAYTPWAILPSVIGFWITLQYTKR
# Target sequence (P06935 1502-1679 limits assumed): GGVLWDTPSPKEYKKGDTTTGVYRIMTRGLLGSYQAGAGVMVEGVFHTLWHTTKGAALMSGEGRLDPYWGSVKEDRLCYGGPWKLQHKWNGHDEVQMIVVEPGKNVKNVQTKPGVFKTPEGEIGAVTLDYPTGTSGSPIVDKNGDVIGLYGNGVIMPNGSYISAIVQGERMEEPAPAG
# Cdc25B inh: inhibitors of human Cdc25B phosphatase | AID 368 | 65,000 tested, 0.1% active | recombinant Cdc25B, OMFP fluorescence Ex485/Em525 | P30305 | inhibition, %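 (compounds tested at 10 µM final in the well)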; in the data active = inhibition above about 50%
# Hsp90 block: displaces geldanamycin probe from tumor Hsp90; inhibition, % at 30 µM; NCI-N417 lysate Hsp90, Cy3B-geldanamycin FP displacement; P07900; 64,000 tested, 0.35% active;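 active = inhibition above 50%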;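 note: 0% = tracer plus lysate wells and 100% = tracer alone without lysate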
# SKBR3 24h inh: SK-BR-3 proliferation inhibitors; SK-BR-3 viability, CellTiter-Glo ATP luminescence, 24 h; hits give low values; viability, % at 10 µM; 41,000 tested, 0.47% active; AID 847;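 active = viability at or below the median of all test compounds minus 3 SD, in both replicates if run twice, cut at about 45% in these data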;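 note: 100% = median untreated cell wells and 0% = median positive control drug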
# MKP-1 inh: human dual specificity phosphatase 1 inhibition. recombinant MKP-1, OMFP hydrolysis fluorescence. inhibition, %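 (compounds tested at a single concentration somewhere between 10 and 100 µM)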. AID 374. P28562. 65,000 tested, 0.15% active;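 active = inhibition above about 50%, limit read from the data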;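 note: 0% = DMSO max control wells and 100% = wells with enzyme stopped by NaOH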
# * hit, by the source's call; . = no result shown.
SMILES,WNV protease inh,Cdc25B inh,Hsp90 block,SKBR3 24h inh,MKP-1 inh
CCOC(=O)c1[nH]c2ccccc2c1NC(=O)COC,1.7,-3,-2,.,14
C=CCn1c(NC(=O)c2ccccc2)c(C#N)c2nc3ccccc3nc21,-0.8,25,63*,.,36
CN(C1CCCCC1)S(=O)(=O)c1ccc2c(c1)c(=O)c(C(=O)NCCN1CCCC1)cn2C,-2.1,-8,-1,.,-4
c1ccc2sc(SCc3ccc(-c4nnco4)cc3)nc2c1,0.48,1,91*,.,7
CO/N=C(\C(=O)N[C@@H]1C(=O)N2C(C(=O)O)=C(CSc3nc(=O)c(O)nn3C)CSC12)c1csc(N)n1 (stereo not given in full),.,.,0,.,.
C=CCn1c(=O)/c(=C/c2cc(OC)c(OC)c(OC)c2)s/c1=C(/C#N)c1nc2ccccc2n1C,1.1,-22,.,40*,16
C=CCn1c(COc2ccccc2)nnc1SCc1ccc(C#N)cc1,-0.77,-6,-1,91,-22
CC(C(=O)Oc1ccc2c(c1)OCO2)N1C(=O)c2ccccc2C1=O (stereo not given),2.4,1,3,36*,3
Cc1nc(SCC(=O)N2CCC(C(N)=O)CC2)n[nH]1,1.3,12,-2,145,2
CCCCCCCCS(=O)(=O)Nc1cc(OC)cc2cccnc12,.,.,2,.,.
CSc1nc(C)cc(-n2ccc(=O)[nH]c2=O)n1,-0.62,-2,-2,91,5
Cc1ccc(-c2noc(C3CCCN(C(=O)c4c(F)cccc4F)C3)n2)cc1 (stereo not given),-0.83,0,-4,28*,6
O=[N+]([O-])c1ccc(CSc2ncnc3c2ncn3[C@@H]2O[C@H](CO)[C@H](O)C2O)cc1 (stereo not given in full),.,.,-1,.,.
CCCCCCOC(=O)C(C#N)c1nc2ccccc2nc1N1CCN(C)CC1 (stereo not given),-0.62,-11,-11,4.9*,4
Nc1ccc(C(=O)CSCC(NC(=O)CCC(N)C(=O)O)C(=O)NCC(=O)O)cc1 (stereo not given),.,.,-5,.,.
Cc1cc(C(=O)OCC(=O)Nc2cc(C(F)(F)F)ccc2N2CCOCC2)c(C)o1,0.56,-14,0,91,3
COc1ccc2[nH]c(C(=O)O)c(CCNC(C)=O)c2c1,-4.1*,-8,-2,.,10
Cc1nn(Cc2ccccc2)c(C)c1NC(=O)CSc1nc2sc3c(c2c(=O)n1C)CCC3,-0.04,-6,-6,90,50*
O=C(CCN1C(=O)c2ccccc2C1=O)Nc1ccc(S(=O)(=O)N2CCOCC2)cc1,-1.3,-8,-9,104,7
COc1cc(NCCCC(C)=O)c2ncccc2c1,.,.,4,.,.
Cc1nn2c3c(cnc2c1-c1ccc(Cl)cc1)C(=O)CC(c1ccco1)C3 (stereo not given),-1.2,4,-1,100,-4
O=C(O)[C@H]1NCCC[C@H]1C(=O)O,.,.,3,.,.
COc1ccc(-n2c(SCC(=O)Nc3cc(C)on3)nc3c(c2=O)SCC3)cc1,-0.22,-8,0,.,7
CCOc1ccc(NC(=O)N(C2CCCCCC2)C2CCN(C(C)=O)CC2)cc1,0.58,-2,0,.,34
Cn1cc(C(=O)NCN2CCCCC2)c2ccccc21,-6.6*,2,-7,82,-18
SMILES,WNV protease inh,Cdc25B inh,Hsp90 block,SKBR3 24h inh,MKP-1 inh
CCCn1nnc(NC(=O)c2cc(Br)cc(Br)c2OC)n1,0.27,-13,1,89,50*
Cn1cc(C(=O)NC2CCCCC2)c(=O)c2cc(S(=O)(=O)N3CCCC3)ccc21,0.9,4,1,51,34
CSc1cccc(NS(=O)(=O)c2ccc3c(c2)oc(=O)n3C)c1,-0.33,4,2,.,-3
COc1ccc(CCNC(=O)CSc2nnc(-c3ccc(F)cc3)o2)cc1OC,-6.1*,0,0,97,-1
Nc1nc2nonc2nc1N1CCCCC1,-0.14,6,3,90,-25
CC1CCN(S(=O)(=O)c2ccc3c(c2)c(=O)c(C(=O)NC2CCCC2)cn3C)CC1,1.2,-1,2,.,50*
Cc1cc(N)c2ccccc2[n+]1CCCCCCCCCC[n+]1c(C)cc(N)c2ccccc21,.,.,-5,.,.
C=CCn1c(COc2ccc(CC)cc2)nnc1SC/C(O)=C(\C#N)c1nc2ccccc2[nH]1,0.75,1,-12,29*,18
N=C(N)SCCc1ccc(CCSC(=N)N)cc1,.,.,2,.,.
N#Cc1c(N)oc(-c2ccco2)c1-c1ccco1,-0.78,8,-4,.,35
CCc1nnc(NC(=O)c2cccc(C(=O)Nc3nnc(CC)s3)n2)s1,1.7,5,-2,42*,2
CCCCc1c(C)c2ccc(OC)c(/C(C)=N\O)c2oc1=O,1.3,-5,2,76,-4
CCCCOCCCNC(=O)N[C@@H](CC(C)C)C(=O)O,-3.7*,-11,-1,107,-1
Cc1cc(NC(=O)CCCS(=O)(=O)c2nc(-c3cccs3)cc(C(F)(F)F)n2)no1,1.9,-1,1,37*,-8
CCOC(=O)c1sc2ncnc(N3CCN(C(=O)OCC)CC3)c2c1C,1.5,7,2,42*,2
CC(C)CCN1CC(C(=O)NCc2ccc(F)cc2)CC1=O (stereo not given),-4*,0,-1,.,2
CCOC(=O)c1cnc(C(C)(C)C)[nH]c1=O,-0.41,-11,4,108,4
CC(COc1ccccc1)N(CCCl)Cc1ccccc1 (stereo not given),0.34,-10,-2,97,-29
CCn1c(SCC(=O)NCc2ccco2)nc2c1c(=O)n(C)c(=O)n2C,-0.0019,-12,-3,42*,-20
Oc1ccc(C=Nc2cccc3ncccc23)c(O)c1,-0.15,7,9,94,-10
COc1ccc(OC)c(/C=N/c2oc(-c3ccco3)c(-c3ccco3)c2C#N)c1,-0.91,8,55*,88,-4
COc1ccc(-n2nnnc2SCC(=O)Nc2nnc(C)s2)cc1OC,0.23,-1,-1,92,3
CC(=O)O[C@H]1CC2(C)[C@@H](C[C@@H](O)[C@H]3[C@@]4(C)CC[C@@H](O)[C@@H](C)[C@@H]4CC[C@@]32C)C1=C(CCC=C(C)C)C(=O)O (stereo not given in full),.,.,-5,.,.
Cc1ccc(CN(CC(=O)NCCc2ccccc2)C(=O)CCCC(=O)Nc2cc(C)on2)cc1,0.09,-7,4,71,6
O=c1oc2c3c4c(cc2s1)CCCN4CCC3,0.84,16,69*,79,2
CN(C)c1nc(N2CCCCC2)nc(N2CCCCC2)n1,-1.6,-4,2,.,9
CCCn1nnc(NC(=O)c2ccc(Br)cc2)n1,-1.5,0,1,89,-1
